# ChEMBL document CHEMBL4513141, “CO-ADD screening of NIH (USA) - Clinical Collection” (2021)
# Potency and affinity values are given separately.
# Assays:
# Klebsiella pneumoniae = settings: Concentration 20 uM; ASSAY_TEST Inhibition of Bacterial Growth; detection method Absorption (OD600); MEDIA CAMHB; plate type 384well; NBS; CORNING #3640; time 18 hr
# Candida albicans = settings: 20 µM
# Cryptococcus neoformans = settings: Concentration 20 uM; ASSAY_TEST Inhibition of Fungal Growth; detection method Resazurin; Absorption (OD600-OD570); plate type 384well; NBS; CORNING #3640
SMILES,Inhibition (Klebsiella pneumoniae) [%],Inhibition (Candida albicans) [%],Inhibition (Cryptococcus neoformans) [%]
CCC(=O)OCC(=O)[C@@]1(OC(=O)CC)[C@@H](C)C[C@H]2[C@@H]3CCC4=CC(=O)C=C[C@]4(C)[C@@]3(Cl)[C@@H](O)C[C@@]21C [BECLOMETHASONE DIPROPIONATE],7.24,3.12,1.67
O=C1C(CC[S+]([O-])c2ccccc2)C(=O)N(c2ccccc2)N1c1ccccc1 (stereo not given) [SULFINPYRAZONE],13.98,4.96,-8.91
CC(=O)OCC(CCn1cnc2cnc(N)nc21)COC(C)=O [FAMCICLOVIR],11.51,2.72,-0.79
CC(C)(C(=O)c1cccnc1)c1cccnc1 [METYRAPONE],19.17,2.49,-9.27
Cc1[nH]cnc1CN1CCc2c(c3ccccc3n2C)C1=O.Cl [ALOSETRON HYDROCHLORIDE],15.86,2.6,-5.48
CC(Cc1ccc(O)c(O)c1)(NN)C(=O)O.O (stereo not given),11.66,2.35,-6.03
CN(C)CCC(c1ccc(Cl)cc1)c1ccccn1.O=C(O)/C=C\C(=O)O (stereo not given) [CHLORPHENIRAMINE MALEATE],2.46,4.73,0.1
CCCC1O[C@@H]2C[C@H]3[C@@H]4CCC5=CC(=O)C=C[C@]5(C)[C@H]4[C@@H](O)C[C@]3(C)[C@]2(C(=O)CO)O1 (stereo not given in full) [BUDESONIDE],10.57,2.59,-1.35
CC1(C)O[C@@H]2C[C@H]3[C@@H]4C[C@H](F)C5=CC(=O)C=C[C@]5(C)[C@@]4(F)[C@@H](O)C[C@]3(C)[C@]2(C(=O)CO)O1 [FLUOCINOLONE ACETONIDE],-0.92,5.45,6.47
CN(C)CCOC(c1ccccc1)c1ccccc1.Cl [DIPHENHYDRAMINE HYDROCHLORIDE],1.03,4.49,4.12
Cc1onc(-c2ccccc2)c1-c1ccc(S(N)(=O)=O)cc1 [VALDECOXIB],13.38,1.13,0.76
CC(=O)O[C@]1(C(C)=O)CC[C@H]2[C@@H]3C=C(C)C4=CC(=O)CC[C@]4(C)[C@H]3CC[C@@]21C [MEGESTROL ACETATE],7.28,5.92,-0.12
Cl.NC[C@H]1CC[C@H](C(=O)Oc2ccc(CCC(=O)O)cc2)CC1 [CETRAXATE HYDROCHLORIDE],11.26,4.33,-5.7
CCCN1CCCC[C@H]1C(=O)Nc1c(C)cccc1C.Cl [ROPIVACAINE HYDROCHLORIDE],12.03,3.24,-6.59
CN[C@@H]1[C@H](O)[C@H](NC)[C@H]2O[C@@]3(O)C(=O)C[C@@H](C)O[C@H]3O[C@@H]2[C@H]1O.Cl.Cl.Cl.O.O.O,37.26,2.22,-1.83
COc1ccc(CC2c3cc(OC)c(OC)cc3CC[N+]2(C)CCC(=O)OCCCCCOC(=O)CC[N+]2(C)CCc3cc(OC)c(OC)cc3C2Cc2ccc(OC)c(OC)c2)cc1OC.O=S(=O)(O)c1ccccc1 (stereo not given),4.87,3.58,-0.33
Cc1ncc([N+](=O)[O-])n1CC(C)O (stereo not given) [SECNIDAZOLE],8.29,1.89,0.36
Cl.O=C1[C@H]2CCCC[C@H]2C(=O)N1CCCCN1CCN(c2nsc3ccccc23)CC1,9.66,2.33,-7.18
CNNCc1ccc(C(=O)NC(C)C)cc1.Cl [PROCARBAZINE HYDROCHLORIDE],8,2.55,-6.46
CCOC(=O)O[C@]1(C(=O)OCCl)CC[C@H]2[C@@H]3CCC4=CC(=O)C=C[C@]4(C)[C@H]3[C@@H](O)C[C@@]21C [LOTEPREDNOL ETABONATE],0.28,4.45,0.62
CN1CCN(CC/C=C2/c3ccccc3Sc3ccc(S(=O)(=O)N(C)C)cc32)CC1 [THIOTHIXENE],0.07,2.99,-5.03
Cl.c1ccc2c(c1)CCCC2C1=NCCN1 (stereo not given) [TETRAHYDROZOLINE HYDROCHLORIDE],14.26,3.03,-3.23
Cc1ccc(S(=O)(=O)NC(=O)NN2CCCCCC2)cc1 [TOLAZAMIDE],-1.58,-0.09,-7.48
COc1ccc2[nH]c([S+]([O-])Cc3ncc(C)c(OC)c3C)nc2c1 (stereo not given) [OMEPRAZOLE],7.63,27,-26.65
C#C[C@]1(O)CC[C@H]2[C@@H]3[C@H](C)CC4=C(CCC(=O)C4)[C@H]3CC[C@@]21C [TIBOLONE],12.38,6.29,-2.16

SMILES,Inhibition (Klebsiella pneumoniae) [%],Inhibition (Candida albicans) [%],Inhibition (Cryptococcus neoformans) [%]
Nc1nc2c(ncn2COC(CO)CO)c(=O)[nH]1 [GANCICLOVIR],11.05,0,-0.42
COc1ccc(C(=O)NCc2ccc(OCCN(C)C)cc2)cc1OC.Cl,9.02,4.71,-2.57
CCCN[C@H]1CCc2nc(N)sc2C1 [PRAMIPEXOLE],5.86,5.21,-0.71
COc1ccccc1OCC(O)CN1CCN(CC(=O)Nc2c(C)cccc2C)CC1.Cl.Cl (stereo not given) [RANOLAZINE HYDROCHLORIDE],1.09,1.45,-5.35
CC(=O)OCC(=O)[C@@]1(O)CC[C@H]2[C@@H]3CCC4=CC(=O)CC[C@]4(C)[C@H]3[C@@H](O)C[C@@]21C [HYDROCORTISONE ACETATE],10.46,1.02,-7.62
CCC[C@@H]1C[C@@H](C(=O)N[C@@H]([C@H]2O[C@H](SC)[C@H](O)[C@@H](O)[C@H]2O)[C@@H](C)O)N(C)C1.Cl.O [LINCOMYCIN HYDROCHLORIDE],17.37,4.06,-3.42
CCCCc1nc(Cl)c(CO)n1Cc1ccc(-c2ccccc2-c2nnn[n-]2)cc1.[K+] [LOSARTAN POTASSIUM],7.23,5,-3.04
CC1(C)C[C@@H]1C(=O)N/C(=C\CCCCSC[C@H](N)C(=O)O)C(=O)[O-].[Na+] [CILASTATIN SODIUM],-2.84,5.18,-1.08
CN(CCOc1ccc(NS(C)(=O)=O)cc1)CCc1ccc(NS(C)(=O)=O)cc1 [DOFETILIDE],7.49,2.12,-1.31
NS(=O)(=O)c1cc2c(cc1Cl)N=CNS2(=O)=O [CHLOROTHIAZIDE],4.1,4.39,-0.92
CN(C)CC[C@@H](c1ccc(Br)cc1)c1ccccn1.O=C(O)/C=C\C(=O)O [DEXBROMPHENIRAMINE MALEATE],-0.14,1.43,-3.8
CC(C)(C)NC[C@H](O)COc1nsnc1N1CCOCC1.O=C(O)/C=C\C(=O)O [TIMOLOL MALEATE],6.73,-1.73,-3.81
CC(C)(C)NC(=O)[C@H]1CC[C@H]2[C@@H]3CC[C@H]4NC(=O)C=C[C@]4(C)[C@H]3CC[C@]12C [FINASTERIDE],-7.24,0.68,-1.89
COc1ccc(-c2oc3c(CC=C(C)C)c(O[C@@H]4O[C@H](CO)[C@@H](O)[C@H](O)[C@H]4O)cc(O)c3c(=O)c2O[C@@H]2O[C@@H](C)[C@H](O)[C@@H](O)[C@H]2O)cc1 [ICARIIN],1.41,4.36,0.11
C#C[C@]1(O)CC[C@H]2[C@@H]3CCC4=Cc5oncc5C[C@]4(C)[C@H]3CC[C@@]21C [DANAZOL],2.6,6.36,0.96
CC(C)Cc1ccc(C(C)C(=O)O)cc1 (stereo not given) [IBUPROFEN],-1.68,13.3,-3.38
C[C@]12C=CC(=O)C=C1CC[C@@H]1[C@@H]2[C@@H](O)C[C@@]2(C)[C@H]1CC[C@]2(O)C(=O)COC(=O)CCC(=O)[O-].[Na+] [PREDNISOLONE SODIUM SUCCINATE],6.54,-0.07,1.35
Cc1nc2ccccn2c(=O)c1CCN1CCC(C(=O)c2ccc(F)cc2)CC1 [PIRENPERONE],8.87,3.8,-7.79
CCc1c(C)[nH]c2c1C(=O)C(CN1CCOCC1)CC2.Cl (stereo not given) [MOLINDONE HYDROCHLORIDE],-0.12,3.99,6.64
CCCc1nc(C)c2c(O)nc(-c3cc(S(=O)(=O)N4CCN(CC)CC4)ccc3OCC)nn12.O=C(O)CC(O)(CC(=O)O)C(=O)O,10.86,4.67,-15.39
Nc1ccc2cn[nH]c2c1,2.93,4.22,6.83
COc1cc2nc(N(C)CCCNC(=O)C3CCCO3)nc(N)c2cc1OC (stereo not given) [ALFUZOSIN],-2.08,-0.8,-5.01
COC(=O)Nc1nc2cc(C(=O)c3ccccc3)ccc2[nH]1 [MEBENDAZOLE],11.43,4.65,41.35
Cl.O=C(O)/C=C/c1ccc(Cn2ccnc2)cc1,3.67,3.2,-5.32
O=C(O)COCCN1CCN([C@H](c2ccccc2)c2ccc(Cl)cc2)CC1 [LEVOCETIRIZINE],20.22,0.53,0.71
